This is part of a sample that, as a whole, favours compounds with a hit. Of some 83,000 tested, about 20% had one in any assay.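 Activity criterion: percent growth below 10, measured after cells in 96-well plates were exposed to a single compound concentration for 48 hours.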 Calls of active or inactive are those of the source.

The test relates to A549/ATCC NSCLC. Put plainly: NCI-60 one-dose screen, 48 h (100 = growth as untreated, 0 = no growth, -100 = all killed). As to conditions: 10 µM unless noted.
For `Nc1ccccc1-c1ccc(-c2ccc(Cl)cc2)c2c1[nH]c1ccccc12`, the growth was 67.9% (inactive). Under `OC(CNC1CCCCC1)Cn1c2ccc(I)cc2c2cc(I)ccc21` (centres undefined) stands 75% (inactive); under `COc1cc(C(=O)NN=C2c3ccccc3-c3ccccc32)cc(OC)c1OC`, 43.6% (inactive). Under `C=C(C)CCC(C)N1CCC(N2CCC(C(=O)NCCc3ccccc3)CC2)CC1` (centres undefined) stands 43.4% (inactive); under `C#CCn1cc(C=C2C(=O)N(C)C(=O)N(C)C2=O)c2cc(Cl)ccc21`, 120% (inactive). As for `O=C(Nc1ccc(C23CC4CC(CC(c5ccccc5)(C4)C2)C3)cc1)c1cccs1`, the growth was 72.9% (inactive). Under `O=C(Cc1ccccc1)NC(c1ccc(Cl)cc1)c1c(O)ccc2ccccc12` (centres undefined) stands 9.06% (active); under `COc1ccc(CSc2nnc(SCC(=O)Nc3ccc(Cl)cc3)s2)cc1`, 62.4% (inactive); under `O=C(COc1cc(O)c2c(=O)cc(-c3ccccc3)oc2c1)Nc1ccccc1C(F)(F)F`, 0.206% (active). `Cc1cc(OC(=O)c2ccc([N+](=O)[O-])cc2)nc2[nH]c(=O)sc12`: the growth is 103% (inactive).

For the molecule `O=c1oc2ccc(F)cc2c(=O)n1-c1ccc(I)cc1F`, the growth was 5.88% (active). The same measure for `O=Cc1c(OCc2cnnn2CC(=O)Nc2ccc(Br)cc2)ccc2ccccc12`: 91.6% (inactive); for `COc1ccc2[nH]c(O)c(N=NC(=O)c3oc4ccccc4c3C)c2c1`: -23.6% (active).

Regarding `Cc1cc(Nc2ccc(OCc3ccccc3)cc2)nc2cc(O)ccc12`, the growth was 66.6% (inactive). Under `O=C(COc1cc(O)c2c(=O)cc(-c3ccccc3)oc2c1)Nc1ccccc1` stands 84.6% (inactive); under `O=C(Nc1ccc(-c2nc3ccc(NC(=O)c4ccc(Cl)cc4)cc3[nH]2)cc1)c1ccc(Cl)cc1`, 4.64% (active); under `O=C1c2cc(Br)ccc2Oc2cc([N+](=O)[O-])ccc2N1c1ccc(I)cc1F`, 82% (inactive). Take `Cc1ccc2nc(NC(=O)CSC(=S)N3CCN(c4ccccc4)CC3)sc2c1`: the growth was 94.6% (inactive). Regarding `CCCCCCC(O)(c1ccc(F)cc1)C(CN1CCOCC1)c1ccccc1` (centres undefined), the growth was 23.9% (inactive).

Consider `COc1ccc(CCN2CCC(CN(C)Cc3cnn(-c4ccccc4)c3)CC2)cc1`, for which the growth was 4.78% (active).

In the case of `NC(=O)CSc1nc(-c2ccc(F)cc2)cc(-c2ccco2)n1`, the growth was 104% (inactive). The same measure for `CCCSC1=NC2C(N(CC)C(=O)N2CC)N1/N=C/C=C/c1ccccc1[N+](=O)[O-]` (centres undefined): 35.8% (inactive); for `O=c1oc2ccc(Cl)cc2c(=O)n1-c1ccc(I)cc1F`: 7.89% (active). The same measure for `COc1ccc(C2NCCc3c2[nH]c2ccccc32)cc1CN1CCN(c2ccc(F)cc2)CC1` (centres undefined): 63.7% (inactive); for `Cc1sc2ncnc(Sc3nc4ccccc4[nH]3)c2c1C`: -55.1% (active).

With `FC(F)(F)c1cccc(CNC2CCN(CCc3ccccc3)CC2)c1`, the growth is 77.5% (inactive).

In the case of `O=C(Nc1ccc(I)cc1F)c1cc(Br)ccc1O`, the growth was 7.17% (active). Under `Cc1ccc2[nH]c(=O)cc(-n3nncc3Cn3c4ccccc4c4ccccc43)c2c1` stands 98.9% (inactive); under `CC(=O)n1cc(-c2c[nH]c3ccccc23)c(-c2ccc(Cl)cc2)n1`, 93.7% (inactive). Under `CC[C@H](C)[C@@H](C(=O)OC)n1cc(CNC(=O)[C@@H](Cc2ccccc2)NC(=O)OCc2ccccc2)nn1` stands 87.2% (inactive). `O=C(Nc1ccc(I)cc1F)c1cc(Cl)ccc1O`: the growth is 7% (active).

Regarding `NNC(=O)CNC(=O)Nc1n[nH]c(=S)s1`, the growth is 105% (inactive).

Turning to `COc1ccc(Nc2cc(C)nc(NCc3ccccc3)n2)cc1`, the growth was 7.95% (active).

On to `O=C(Nc1ccc(N2CCNCC2)cn1)c1[nH]ncc1Nc1ncnc2sc3c(c12)CCC3`, for which the growth was -51.7% (active).

On to `COc1c(B(O)O)cccc1-c1nc2ccc3[nH]ncc3c2c2c1C1CCC2C1` (centres undefined), for which the growth is 26.6% (inactive). For `COC(=O)c1cc2c(n1Cc1ccccc1)-c1oncc1CCC2`, the growth is 49.3% (inactive). Under `O=C(Nc1ccc(N2CCNCC2)cc1)c1[nH]ncc1Nc1cc(C2CC2)ncn1` stands 33.2% (inactive).

In the case of `CC(C)CCNCC(O)Cn1c2ccccc2c2ccccc21` (centres undefined), the growth was 11.9% (inactive). Consider `COc1cc(/C=C2\CN(C)C/C(=C\c3cc(CN4CCOCC4)c(O)c(OC)c3)C2=O)cc(CN2CCOCC2)c1O`, for which the growth was 56.8% (inactive).

The values above are taken from PubChem BioAssay (NCI).
